Consider 9 compounds from PubChem BioAssay (NCATS).

Where “and” joins values, the source holds several entries; their conditions need not be identical. Identical values can stand only once. Inconclusive results are not listed. A number with no mark means an inactive call. Calls of active or inactive are those of the source. Unless noted, calls follow the shape of the dose curve; as a rule, active = well fitted curve in either direction with a large enough effect (not every such curve was filed as active); inconclusive = small, poorly fitted or top-dose-only effect, or another doubt; inactive = flat fitted curve, though single readings scatter.

Test [1] has as its target Cytochrome P450 1A2 (Homo sapiens) (UniProt P05177). Kind of test: p450-cyp1a2 (AID 410; calls by dose curve; also: potency is read from the fitted curve at half-maximal effect;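 as to activity change, negative = inhibition: -100% = full effect of reference inhibitor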). The essentials: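 20nM CYP1A2 with 100uM Luciferin-ME (at Km) in 100mM KPO4; compound preincubated 10 min, NADPH regeneration added, 60 min at room temperature. Luciferin quantified by luminescence after detection reagent; normalized to 57 uM furafylline.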
Test [2] is described as follows: AP1 Signaling Pathway (AID 357).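 Also: ME-180 reporter cells stimulated with EGF at its EC50 level; % is scaled to controls: 0 for no effect and ±100 for the full control effect.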 Conditions: ME-180 AP-1-bla reporter, EGF-induced, beta-lactamase ratio, 5 h. Put shortly:
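First, ME-180 AP-1-bla cells were cultured overnight at 37 °C in low-serum Opti-MEM. Next, titrated compounds with EC50 EGF were incubated 5 hours. Finally, CCF4 was added for 2.5 hours and the 460/530 nm ratio recorded.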

Test [3] is described as follows: NFAT Signaling Pathway (AID 444).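 Also: carbachol stimulus at about its EC50 of 1 µM final; % is scaled to controls: 0 for no effect and ±100 for the full control effect.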 The following applies: Jurkat NFAT-bla M1, carbachol, beta-lactamase ratio, 5 h. Put shortly: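 Jurkat cells with NFAT-driven β-lactamase reporter and co-expressed M1 receptor, stimulated with carbachol (final 1 uM, ~EC50), compound titration, 5 h at 37 °C. CCF4 loaded 1 h at RT; 460/530 nm ratio gave %activity and AC50.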
Test [4] can be described thus: Stat Signaling Pathway (AID 446).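 Also: ME-180 cervical cancer cells given 40 pM IL-6 alongside compound; SIE-controlled beta-lactamase reporter measured as 460/530 nm FRET emission ratio; % is scaled to controls: 0 for no effect and ±100 for the full control effect.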 The following applies: ME-180 SIE beta-lactamase reporter, IL-6 stimulated, 5 h. Put shortly: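 Screening format detects activators and inhibitors alike: ME-180 SIE-bla cells stimulated at 40 pM IL-6 for 5 hrs with compound, then dual-emission beta-lactamase read at 405 nm excitation.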

Cytochrome P450 1A2 (Homo sapiens), sequence (P05177 whole entry, looked up): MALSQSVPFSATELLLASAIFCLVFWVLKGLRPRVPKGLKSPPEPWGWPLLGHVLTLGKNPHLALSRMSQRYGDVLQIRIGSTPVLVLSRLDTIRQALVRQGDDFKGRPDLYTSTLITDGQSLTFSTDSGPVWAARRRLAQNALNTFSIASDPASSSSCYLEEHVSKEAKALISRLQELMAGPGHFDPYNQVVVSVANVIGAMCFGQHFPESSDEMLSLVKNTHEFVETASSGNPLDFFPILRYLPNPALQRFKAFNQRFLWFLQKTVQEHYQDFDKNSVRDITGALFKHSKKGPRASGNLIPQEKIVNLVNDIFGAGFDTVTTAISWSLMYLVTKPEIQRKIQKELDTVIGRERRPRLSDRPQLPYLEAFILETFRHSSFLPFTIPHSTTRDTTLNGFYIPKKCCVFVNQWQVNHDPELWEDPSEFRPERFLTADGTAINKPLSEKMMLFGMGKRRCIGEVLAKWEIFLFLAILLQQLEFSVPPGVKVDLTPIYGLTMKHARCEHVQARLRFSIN

With `O=c1c(O)c(-c2ccc(O)c(O)c2)oc2cc(O)ccc12`, in test [1], the Potency is 1.58 µM (active) and 2.51 µM (active).

Take `COc1cc2c(cc1OC)[C@@H]1C(=O)c3ccc4c(c3O[C@@H]1CO2)C=CC(C)(C)O4`: the Potency in test [1] was 15.8 µM (active).

On to `Nc1nc2c(c(=O)[nH]1)N(C=O)[C@H](CNc1ccc(C(=O)N[C@@H](CCC(=O)O)C(=O)O)cc1)CN2`, for which the activity change, negative = inhibition in test [2] (at 17.2 µM (top of the series)) was -9.84%; in test [3] (at 17.2 µM (top of the series)) it was 4.7%. Further, the Potency entry in test [1] was “inactive”. Also, in test [4] (at 17.2 µM (top of the series)), the activity, negative = inhibition was 7.59%.

`CN(C)CC[C@H](c1ccc(Cl)cc1)c1ccccn1`: the activity change, negative = inhibition is 15.5% in test [2] (at 17.2 µM (top of the series)); 10.2% and 11.2% in test [2] (at 38 µM (top of the series)). Further, in test [1], the Potency result was “inactive”. The activity, negative = inhibition in test [4] (at 17.2 µM (top of the series)) was 1.79%; in test [4] (at 38 µM (top of the series)), 2.96%.

Consider `COc1ccc2c(c1OC)C(=O)OC2[C@H]1c2c(cc3c(c2OC)OCO3)CCN1C` (some centres not stated), for which the activity change, negative = inhibition in test [2] (at 17.2 µM (top of the series)) is -2.27%; in test [2] (at 38 µM (top of the series)) it was -1.8%; in test [3] (at 17.2 µM (top of the series)), -11.3%; in test [3] (at 38 µM (top of the series)), -9.62%. Also, the Potency entry in test [1] was “inactive”. Also, the activity, negative = inhibition in test [4] (at 17.2 µM (top of the series)) is 4.57%; in test [4] (at 38 µM (top of the series)) it was 2.78%.

Turning to `CCOC(=O)C1=C(C)NC(=S)NC1c1cccc(O)c1` (configuration not stated), the Potency in test [1] is 39.8 µM (active).

As to `CC(C)[C@H](CO)Nc1nc(Nc2cccc(Cl)c2)c2ncn(C(C)C)c2n1`, the activity change, negative = inhibition in test [2] (at 38 µM (top of the series)) was -111% (active). Also, the Potency in test [1] was 2 µM (active) and 316 nM (active). Besides, the activity, negative = inhibition in test [4] (at 38 µM (top of the series)) is -81.5% (active).

Consider `CN(N=O)C(=O)N[C@H]1C(O)OC(CO)[C@@H](O)[C@H]1O` (some centres not stated), for which the Potency result in test [1] was “inactive”.

With `CCN1CCN(C(=O)N[C@H](C(=O)N[C@@H]2C(=O)N3C(C(=O)O)=C(CSc4nnnn4C)CS[C@@H]23)c2ccc(O)cc2)C(=O)C1=O`, the activity change, negative = inhibition was 6.77% in test [2] (at 17.2 µM (top of the series)) and 3.22% in test [3] (at 17.2 µM (top of the series)). In addition, the Potency entry in test [1] was “inactive”. Moreover, the activity, negative = inhibition in test [4] (at 17.2 µM (top of the series)) was 8%.
